# Laboratory results reported in publication PMC5540273 (PLoS ONE, 2017).
# Tests used:
# Details in all cases: concentration: 1 μM, replicates: in singlicate; n = 1
# MAPKAPK5 = tested on: MAPKAPK5
# MARK1 = tested on: MARK1
# MARK2 = tested on: MARK2
# MARK3 = tested on: MARK3
# MARK4 = tested on: MARK4
# MAST1 = tested on: MAST1
# MEK1 = tested on: T1, MEK1
# T1 construct: gene MAP2K1
# MEK2 = tested on: T2, MEK2
# T2 construct: gene MAP2K2
# MEK3 = tested on: T3, MEK3
# T3 construct: gene MAP2K3
# MEK4 = tested on: T4, MEK4
# T4 construct: gene MAP2K4
# 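Also: KINOMEscan kinase panel screen.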
SMILES,%Inh (MAPKAPK5) [%],%Inh (MARK1) [%],%Inh (MARK2) [%],%Inh (MARK3) [%],%Inh (MARK4) [%],%Inh (MAST1) [%],%Inh (MEK1) [%],%Inh (MEK2) [%],%Inh (MEK3) [%],%Inh (MEK4) [%]
CN(c1ccc(F)c(NC(=O)c2cccc(OC(C)(C)C#N)c2Cl)c1)c1ccc2nc(NC(=O)C3CC3)sc2n1,0,0,0,0,0,40,61,49,0,26
CCn1cnc2c(NCc3ccccc3)ncnc21 [SKF-96418],0,3,0,27,14,67,20,37,40,23
Cc1ccccc1CC(=O)N1CCc2cc(-c3cn(C)c4ncnc(N)c34)ccc21 [GSK2603346],0,0,0,0,0,0,0,0,1,27
Cn1cc(-c2cnc(N)c3c(-c4ccc5c(c4)CCN5C(=O)Cc4ccccc4)csc23)cn1 [GSK2593074],0,0,5,0,9,25,36,23,23,56
COc1cccc(-c2nc(-c3ccccc3)[nH]c2-c2ccncc2)c1 [SB-610250],0,0,0,0,0,22,0,0,0,0
CN1CCN(Cc2ccc(NC(=O)Nc3ccc(N(C)c4ccnc(Nc5ccc(CS(C)(=O)=O)cc5)n4)cc3)cc2)CC1.Cl [GW827654],13,32,60,61,31,32,1,25,74,86
CCNc1nccc(-c2c(-c3ccc(F)cc3)ncn2C2CCN(C)CC2)n1,0,0,0,0,0,46,4,15,0,0
COC(=O)Nc1nc2ccc(Oc3ccc(CC(=O)Nc4cc(C(F)(F)F)ccc4F)cc3)cc2[nH]1 [GW680903],0,0,100,5,0,0,0,0,0,29
O=C(Nc1n[nH]c2nc(-c3ccccc3O)ccc12)C1CC1 [SB-711880],0,0,43,0,0,31,5,25,40,34
Cn1cc(-c2ccc3c(c2)CCN3C(=O)Cc2cc(F)cc(C(F)(F)F)c2)c2c(N)ncnc21 [GSK2635225],0,0,9,0,2,0,0,0,0,29
Nc1cccc(-c2ccc3c(N)n[nH]c3c2)c1 [GSK2193613],0,0,0,0,0,0,53,39,0,12
COc1cc(Nc2ccnc3cc(-c4ccncc4)ccc23)cc(OC)c1OC.Cl [GW494610],0,1,0,0,9,15,14,0,0,27
CCn1c(-c2nonc2N)nc2c(-c3ccccc3)ncc(OCCCN)c21.O=C(O)C(F)(F)F.O=C(O)C(F)(F)F [GSK260205],0,0,0,0,0,28,0,0,0,13
Cc1ccc(C)c(NC(=O)Nc2ccc(C)c(-c3ccc(C(=O)Nc4ccncc4)cc3)c2)c1 [GSK1398473],0,0,0,0,3,0,0,0,0,26
CC(C)c1nc(-c2ccc(F)c(NS(=O)(=O)c3c(F)cccc3F)c2)c(-c2ccnc(Nc3ccc(N4CCOCC4)nc3)n2)s1 [GSK1804250],0,0,15,0,16,0,17,27,19,100
CN(c1ccc(NC(=O)N2CCN(CCCN3CCOCC3)CC2)cc1)c1ccnc(Nc2ccc(CS(C)(=O)=O)cc2)n1.Cl [GW830899],0,0,1,1,30,0,0,23,0,0
Cc1cc(-c2ccnc(Nc3cccc(C#N)c3)n2)cc(C)c1O [GSK1440913],0,0,0,0,0,0,0,0,89,40
Cl.O=C(Nc1ccc(Oc2ccc3[nH]c(NC(=O)c4ccco4)nc3c2)cc1)Nc1cc(C(F)(F)F)ccc1F [GW683134],0,0,0,0,6,8,0,0,0,10
CN(c1ccc2c(c1)nc(NCc1ccccc1)n2C)c1ccnc(Nc2ccc(CS(C)(=O)=O)cc2)n1.Cl [GW811603],0,30,0,0,5,31,0,0,51,34
Cc1ccc(-c2ccc3occ(-c4ccc(S(C)=O)cc4)c3c2)nn1 (stereo not drawn),0,0,14,16,4,0,0,4,0,0
COc1cccc(NC(=O)NCCNc2ccnc(Nc3ccc(F)cc3)n2)c1 [GSK1379879],0,0,0,0,5,0,19,0,10,5
CN(C)CCNS(=O)(=O)c1ccc(-c2ccnc3[nH]ccc23)cc1 [GSK977620],0,8,31,13,2,0,0,0,10,19

SMILES,%Inh (MAPKAPK5) [%],%Inh (MARK1) [%],%Inh (MARK2) [%],%Inh (MARK3) [%],%Inh (MARK4) [%],%Inh (MAST1) [%],%Inh (MEK1) [%],%Inh (MEK2) [%],%Inh (MEK3) [%],%Inh (MEK4) [%]
CN(c1ccc(NC(=O)Nc2cccc(Cl)c2)cc1)c1ccnc(N)n1.Cl [GW830707],0,0,0,43,5,84,16,23,0,0
CCOc1nccc(-c2c(-c3ccc(F)cc3)ncn2C2CCNCC2)n1 [SB-249175],39,3,29,0,0,0,28,31,43,21
O=C(Nc1c(F)cccc1F)c1cc(C(=O)c2ccccc2F)c[nH]1 [GSK1326180],0,0,0,3,9,0,0,0,0,10
CS(=O)(=O)c1cccc(CNc2nc(Nc3ccc4c(c3)CCC(=O)N4)ncc2C(F)(F)F)c1,0,35,16,56,46,0,0,58,61,56
O=C(O)C(F)(F)F.O=c1[nH]ccc2nc(N[C@@H]3CCNC3)nc(Nc3ccc4c(c3)S(=O)(=O)CC4)c12 [GSK2181306],90.4,65,91.7,70,81,12,97.5,94.7,93.5,91
Nc1ncc(-c2ccc3nccc(-c4ccncc4)c3c2)cc1S(=O)(=O)N1CCCCC1 [GSK1693850],0,0,15,0,0,0,0,0,13,33
Cc1ccc(O)cc1Nc1ccnc2cc(-c3ccc(CN4CCCCC4)o3)ccc12 [GW557777],0,8,8,0,0,0,17,30,2,0
CN(C)c1ncnc2nc[nH]c12 [SKF-31736],0,0,9,23,9,49,28,46,54,8
COc1cc(Nc2nccc(N3CCC(NS(=O)(=O)c4ccc(NC(C)=O)cc4)CC3)n2)cc(OC)c1OC [GSK1379825],0,14,1,0,15,13,0,0,6,14
Cn1cc(-c2ccc3c(c2)CCN3C(=O)Cc2cc(F)cc(F)c2F)c2c(N)ncnc21 [GSK2634140],0,0,0,0,0,0,0,0,0,37
COc1cccc(C2=C(Nc3cccc(O)c3)C(=O)NC2=O)c1 [SB-390771],0,0,0,1,8,4,0,0,0,0
COC(=O)Nc1nc2cc(Oc3ccc(NC(=O)Nc4cccc(SC)c4)cc3)ccc2[nH]1.Cl [GW697999],0,0,0,0,9,14,0,0,0,12
CCNC(=O)/C=C/c1n[nH]c2cc(Sc3ccccc3C(=O)NC)ccc12,18,0,34,0,3,0,17,18,14,0
Cc1cc(-c2c(-c3ccc(F)cc3)ncn2CCCN2CCOCC2)nc(N)n1 [SB-222517],0,23,0,0,32,14,21,47,23,26
CN(C)CCOc1ccc(-c2cc(-c3ccc(Cl)c(O)c3)c(-c3ccncc3)[nH]2)cc1.Cl.Cl [SB-684387],29,0,14,14,0,52,0,35,5,10
COc1cccc(CC(=O)N2CCc3cc(-c4cn(C)c5ncnc(N)c45)ccc32)c1 [GSK2608899],0,0,0,7,0,0,39,0,0,53
CC(C)c1nc(-c2cccc(NS(=O)(=O)c3c(F)cccc3F)c2)c(-c2ccnc(Nc3ccc(N4CCOCC4)nc3)n2)s1.Cl [GSK1723980],0,0,0,0,40,0,5,35,15,98.6
O=C(Nc1n[nH]c2nc(-c3ccccc3)ccc12)C1CC1 [SB-708999],0,0,0,0,8,22,6,0,0,0
Cl.Cl.NC(CNC(=O)c1cc(Br)c(-c2ccnc3[nH]ccc23)s1)c1ccccc1 (stereo not drawn) [GSK1322949],0,0,22,0,0,29,0,0,74,57
N#Cc1cnc2cc(-c3cnc(CNCCN4CCOCC4)s3)ccc2c1Nc1ccc(Oc2ccccc2)cc1 [GW664114],0,35,0,9,5,0,100,100,9,80
O=C(Nc1n[nH]c2nc(-c3cccc(O)c3)ccc12)C1CC1 [SB-711805],3,31,30,0,0,42,10,10,41,12
Cc1ccc(Nc2ccnc(Nc3ccc(C)c(F)c3)n2)cc1O.Cl [GW582868],0,0,0,0,0,28,0,0,13,28

SMILES,%Inh (MAPKAPK5) [%],%Inh (MARK1) [%],%Inh (MARK2) [%],%Inh (MARK3) [%],%Inh (MARK4) [%],%Inh (MAST1) [%],%Inh (MEK1) [%],%Inh (MEK2) [%],%Inh (MEK3) [%],%Inh (MEK4) [%]
CNc1nccc(-c2ccc3c(N)n[nH]c3c2)n1 [GSK2206003],0,0,25,0,0,0,0,5,34,22
Cc1cccc(Nc2nc(NCCN)ncc2C(N)=O)c1 [GSK1292139],44,0,39,7,0,0,0,9,94.9,55
O=C(O)C(F)(F)F.O=c1[nH]ccc2nc(N[C@@H]3CCNC3)nc(Nc3cc(Cl)cc(Cl)c3)c12 [GSK2188764],47,52,87,85,41,28,79,84,88,72
CSc1ccc(NC2=C(c3ccc(Cl)cc3)C(=O)NC2=O)cc1 [SB-317658],0,3,0,28,21,23,3,6,0,0
NCCC(NC(=O)c1cc(Br)c(-c2ccnc3[nH]ccc23)s1)c1ccccc1.O=C(O)C(F)(F)F.O=C(O)C(F)(F)F (stereo not drawn) [GSK1307810],0,7,26,0,11,15,0,0,93.7,52
Cc1cccc(Nc2nc(N[C@H]3CCCC[C@H]3N)ncc2C(N)=O)c1.Cl [GSK986310],0,5,37,0,13,0,8,19,88,69
CC(C)(C)c1ccc(C(=O)Nc2cn3cc(-n4ccnc4)ccc3n2)cc1,0,0,3,0,0,38,5,6,0,38
CC(=O)Nc1cn2nc(Oc3cccc(NC(=O)c4cccc(C(F)(F)F)c4)c3)ccc2n1,0,0,0,8,20,8,0,18,0,0
Fc1cc(Cl)ccc1Nc1ccnc2cc(-c3ccc(CN4CCSCC4)o3)ccc12 [GW560106],0,5,0,0,21,34,53,35,0,3
Cl.Cl.NCC(NC(=O)c1cc(-c2cccnc2)c(-c2ccnc3[nH]ccc23)s1)c1ccccc1 (stereo not drawn) [GSK1323434],0,0,40,0,8,0,0,0,39,25
COc1ccc(C2=C(Nc3cccc(O)c3)C(=O)NC2=O)cc1 [SB-390766],0,46,0,0,19,0,0,0,0,0
Nc1ncnc2scc(-c3ccc(NC(=O)Cc4cc(F)ccc4F)cc3)c12.O=C(O)C(F)(F)F [SB-731254-M],10,27,31,0,6,21,24,19,23,18
Cc1ccc(NC(=O)c2ccc(Cl)c(Cl)c2)cc1-c1ccc(C(=O)Nc2ccncc2)cc1 [GSK1398460],0,7,0,0,16,0,0,0,0,0
CC(C)NCC(Cc1ccccc1)NC(=O)c1cc(Br)c(-c2ccnc3[nH]ccc23)s1.Cl.Cl (stereo not drawn) [GSK1383281],0,11,31,60,0,0,0,0,87,39
Cc1ccc(NC(=O)c2ccnc(N3CCCCC3)c2)cc1-c1ccc(C(=O)NCC2CC2)cc1 [GW775610],5,0,14,0,2,37,4,0,45,0
Cl.N#CCc1ccc(Nc2nccc(Nc3ccc(Oc4ccccc4)cc3)n2)cc1 [GW639905],0,0,0,0,0,0,2,12,0,22
COc1cc(Nc2nccc(N3CCC(NC(=O)Nc4ccc5c(c4)OCO5)C3)n2)cc(OC)c1OC (stereo not drawn) [GSK1379766],0,4,0,0,1,0,0,0,2,8
COc1cccc2c(-c3ccncc3)c(-c3ccc(F)cc3)nn12 [GW468513],0,0,0,0,3,15,0,1,0,19
c1ccc(Oc2ccc(Nc3ccnc4cc(-c5ccc(CN6CCCCC6)o5)ccc34)cc2)nc1 [GW567143],0,0,0,0,5,0,95.3,97.1,0,0
COC(=O)Nc1nc2ccc(Oc3ccc(NC(=O)Nc4cc(C(F)(F)F)ccc4F)cc3)cc2[nH]1.Cl [GW654607],0,0,0,0,0,0,0,0,0,15
Cc1ccc(O)cc1Nc1ccnc2ccc(C(C)(C)C)cc12 [GW856805],0,36,20,21,37,69,17,21,67,42
COc1ccc(NC(=O)c2ccoc2)cc1-c1ccc(C(=O)NCC2CC2)cc1 [GW810437],0,17,0,47,18,56,13,24,36,0
